# Compound activity: PubChem BioAssay, National Center for Advancing Translational Sciences (NCATS)
# ALDH1A1 block: blocks purified human ALDH1A1 activity. Purified ALDH1A1, NADH fluorescence, propionaldehyde substrate. P00352. AID 1030. Potency, µM (series often up to 75.3 µM), actives largely listed as inhibitors. 7.3% of 220,000 active; active = well fitted inhibition curve with a large enough effect, not every such curve was filed as active; inconclusive = small, poorly fitted or top-dose-only effect, or another doubt; inactive = no such curve, though single readings can be large or run the other way
# GLA inh pH 4.5: alpha-galactosidase A (human) inhibition, pH 4.5. P06280. purified enzyme, 4-MU-alpha-Gal fluorescence, pH 4.5. activity change, negative = inhibition, % at 105 µM. 230,000 tested, under 10 active
# Target sequence (P06280 whole entry, looked up): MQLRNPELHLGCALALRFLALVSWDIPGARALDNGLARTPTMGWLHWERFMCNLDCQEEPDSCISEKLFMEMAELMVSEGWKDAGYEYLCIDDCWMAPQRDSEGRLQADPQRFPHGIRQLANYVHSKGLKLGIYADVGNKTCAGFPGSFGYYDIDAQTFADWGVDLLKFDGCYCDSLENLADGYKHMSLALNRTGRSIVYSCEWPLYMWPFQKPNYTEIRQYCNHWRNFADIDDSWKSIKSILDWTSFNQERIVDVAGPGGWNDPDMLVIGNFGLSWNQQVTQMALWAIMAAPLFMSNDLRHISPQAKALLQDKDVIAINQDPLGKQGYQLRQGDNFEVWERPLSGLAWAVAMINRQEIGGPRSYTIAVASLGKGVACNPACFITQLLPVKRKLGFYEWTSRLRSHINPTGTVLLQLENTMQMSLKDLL
# HPGD block: blocks human HPGD enzyme activity; purified HPGD, NADH fluorescence kinetic, PGE2 substrate; Potency, µM, actives largely listed as inhibitors; 4.3% of 150,000 active; AID 894; active = well fitted inhibition curve with a large enough effect, not every such curve was filed as active; inconclusive = small, poorly fitted or top-dose-only effect, or another doubt; inactive = no such curve, though single readings can be large or run the other way
# Target sequence (P15428 whole entry, looked up): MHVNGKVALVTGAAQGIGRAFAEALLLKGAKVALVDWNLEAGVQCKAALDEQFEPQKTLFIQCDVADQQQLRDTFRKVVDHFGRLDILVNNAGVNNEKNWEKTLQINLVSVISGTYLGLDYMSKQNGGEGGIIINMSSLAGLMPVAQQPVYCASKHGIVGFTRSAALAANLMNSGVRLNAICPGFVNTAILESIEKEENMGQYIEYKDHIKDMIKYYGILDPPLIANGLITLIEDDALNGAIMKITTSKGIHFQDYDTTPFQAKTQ
#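 20 nM HPGD preincubated 15 min at room temperature with compound in 50 mM Tris-HCl pH 8, 0.01% Tween 20. Started with 1 mM NAD+ and 30 uM prostaglandin E2; NADH fluorescence (360/450 nm) read 5 times over 30-s intervals, last minus first.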
# PNC assembly inh: perinucleolar compartment assembly inhibition; PC3M PTB-GFP, PNC prevalence imaging, 16 h; hits give low values; activity change (PNC), negative = inhibition, % at 10 µM; 3.1% of 140,000 active; AID 2417;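 active = readout at or below -70, meaning at least 70% loss of cells showing the perinucleolar compartment, a nuclear body marking cancer cells; inconclusive = readout between -30 and a set limit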
#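 PC3M cells stably expressing PTB-GFP, 750–1000 cells/well, treated 16 h at 37 °C with compound (23 nl of library stock), in duplicate. After paraformaldehyde fixation and Hoechst stain, imaged at 20x; PNC prevalence scored by image analysis.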
# 12-hLO inh: blocks human 12-lipoxygenase activity | P18054 | purified 12-hLO, xylenol orange hydroperoxide absorbance | Potency, µM (doses to about 57.1 µM), usual class: inhibitors | 0.12% of 150,000 active; also: nearly all actives have a fitted effect of over 55% in size
#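 Purified human 12hLO (150 nM final) was preincubated with compounds for 15 min at room temperature in 25 mM Hepes pH 7.0, 0.01% Triton X-100, then reacted with 40 uM arachidonic acid for 30 min. Hydroperoxide was detected with ferrous iron/xylenol orange.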
# GLA spleen mod: inhibits or activates alpha-galactosidase in human spleen homogenate; human spleen homogenate, 4MU-alpha-Gal fluorescence, 40 min; Potency, µM (titrated, usually from 80 µM), most hits filed as inhibitors; 0.008% of 240,000 active; P06280
#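 Inhibition or activation of alpha-galactosidase in human spleen homogenate is scored by 4-MU fluorescence after 40 min at 37C, pH 5.0, with 1 mM substrate. AC50s come from concentration-response fitted to the Hill equation.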
# Numbers stand for hits; 0 = inactive; ? = inconclusive; - = not tested or not shown; [ ] = remark or other dose. A selection: hits, their analogues and other compounds. The true share with any hit is near 10%. Unless noted, calls follow the shape of the dose curve; as a rule, active = well fitted curve in the direction sought with a large enough effect; inconclusive = small, poorly fitted or top-dose-only effect, or another doubt; inactive = no such curve, though single readings can be large; an effect the other way counts as inactive or inconclusive.
SMILES,ALDH1A1 block,GLA inh pH 4.5,HPGD block,PNC assembly inh,12-hLO inh,GLA spleen mod
Cc1c2c(n3c(nc4ccccc43)c1C#N)N(c1ccccc1)CC2,?,0,0,-95,0,0
COCC(C)n1c(SCC(=O)N2CCCCC2)nc2ccccc2c1=O (stereo not drawn),?,0,0,0,0,0
O=c1c(O)c(-c2ccccc2)oc2cc(O)cc(O)c12,0,0,0,-,0,0
Cc1ccccc1CSc1nc(C(C)(C)C)cc(=O)[nH]1,0,0,-,-,-,0
C=CCN1C(=O)S/C(=C\c2ccc3c(c2)n(C)c(=O)n3C)C1=O,0.282µM,0,0,0,0,0
C=C(C(C)=O)C(O)c1ccccc1 (stereo not drawn),0,0,?,-,-,0
CC(C)[C@@H]1NC(=O)[C@H](CCCCN)NC(=O)[C@@H](Cc2c[nH]c3ccccc23)NC(=O)[C@H](Cc2ccc(O)cc2)NC(=O)[C@@H](NC(=O)[C@H](N)Cc2ccccc2)CSSC[C@@H](C(=O)N[C@@H](Cc2c[nH]c3ccccc23)C(N)=O)NC1=O,-,-,-,-,-,0
Cc1cc(C)c(C)c(OCCCn2ccnc2)c1,?,0,0,0,0,0
C[C@@H](C(=O)NCC1CC1)[C@H]1C[C@]1(C)[C@H](NC(=O)OCc1ccccc1)c1ccccc1,18µM,0,0,0,0,0
Cn1cccc1Cc1nnc(SCC(=O)Nc2ccc3c(c2)OCO3)n1CCc1ccccc1,?,0,0,?,0,0
COc1cccc(Cn2c(=O)c(C)nc3cnc(N4CCOCC4)nc32)c1,?,-,0,-,0,0
CC1CCCN(c2nc3c(c(=O)n(C)c(=O)n3C)n2Cc2ccccc2)C1 (stereo not drawn),1.8µM,0,0,0,0,0
CCCNC(=O)c1ccc(N(Cc2ccccc2)S(C)(=O)=O)cc1,0,0,0,-112,0,0
COC(=O)[C@H](COC(C)(C)C)NC(=O)O[C@@H]1C(=O)c2cc(Br)ccc2O[C@H]1c1ccc2c(c1)OCO2,0,0,0,-,-,0
COc1ccc(C(=O)Cc2ccc(OC)c(OC)c2)cc1,0,0,0,?,0,0
CC(C)C1S/C(=N/N=C/c2cccs2)NC1=O (stereo not drawn),?,0,25µM,?,0,0
Nc1nc(OCC2CCCCC2)c2[nH]cnc2n1,-,-,-,-,-,0
Cc1occc1C(=O)NN1C(=O)C2C3CCC(O3)C2C1=O (stereo not drawn),0,0,0,-102,0,0
CCc1nnc(NS(=O)(=O)c2ccc(NC(=S)NC(=O)c3ccc(Br)cc3)cc2)s1,0,0,14µM,0,?,0
COc1cc(C(=S)N2CCCC2)cc(OC)c1O,0,0,20µM,?,0,0
Cc1c(Cl)cccc1NC(=S)NCCC(C)C,0,0,0,?,0,0
Cn1cccc1Cc1nnc(SCC(=O)Nc2ccc3c(c2)OCCO3)n1CCc1ccccc1,14µM,0,0,?,0,0
O=C(c1ccncc1)N1CCC2(CCCN(Cc3nccs3)C2)CC1,0,-,0,-,0,0
CC(C)[C@@H](CC(=O)N[C@@H]1CCCC[C@H]1C(=O)N[C@H](CC(=O)N[C@@H](CCC(=O)O)CC(=O)O)Cc1ccccc1)NC(=O)C[C@H](CO)NC(=O)[C@@H]1CCCC[C@H]1N,0,0,0,-,0,0
COc1ccc(C(C(=O)NC2CCCC2)N(CCN(C)C)C(=O)c2snc(C(N)=O)c2N)cc1 (stereo not drawn),?,0,?,-114,0,0
SMILES,ALDH1A1 block,GLA inh pH 4.5,HPGD block,PNC assembly inh,12-hLO inh,GLA spleen mod
CC1C/C(=N/NC(=O)c2ccc(CSc3nc4ccccc4[nH]3)cc2)CC(C)(C)C1 (stereo not drawn),25µM,0,0,0,0,0
CCCOc1ccc(C2NC(=S)NC(C)=C2C(=O)c2ccccc2)cc1OC (stereo not drawn),?,0,0,0,?,0
O=c1c2cn[nH]c2nc(SCc2c(F)cccc2F)n1-c1ccc(Cl)cc1,0,?,-,-,-,0
COCCn1c(=O)c(-c2cccc(C#N)c2)nc2cnc(N3CCN(C)CC3)nc21,?,-,-,-,-,0
CC(C)C(=O)NNC(=O)c1cc2sccc2s1,0,0,-,-,-,0
CCc1nnc(NS(=O)(=O)c2ccc(NC(=S)NC(=O)c3ccccc3)cc2)s1,?,0,0,0,?,0
CCCn1nnnc1SCC(=O)c1ccc2c(c1)OCCO2,3.2µM,0,0,?,0,0
O=C1CC(N2CCN(c3ccc(S(=O)(=O)N4CCOCC4)cc3)CC2)C(=O)N1Cc1ccccc1 (stereo not drawn),0,0,0,?,0,0
CCC/C(O)=C1\C(=O)CC(c2ccccc2)CC1=NC(C)C(=O)O (stereo not drawn),0,0,0,?,0,0
Cc1cc(-c2n[nH]c(=S)o2)c(C)n1-c1ccccc1,3.55µM,0,0,?,0,0
CCOC(=O)c1sc(NC(=O)C2CCCO2)c(C(=O)OCC)c1C (stereo not drawn),8.9µM,0,?,0,0,0
CN(C)Cc1nc(-c2cn(C)c3ccccc23)no1,?,-,-,-,-,0
COc1ccc(CNCc2cccc(Oc3ccccc3)c2)cc1,14.1µM,0,-,-,-,0
Cc1[nH]c2ccccc2c1/C=N/NC(=O)C1CC1(c1ccccc1)c1ccccc1 (stereo not drawn),0,0,0,-110,0,0
O=C(CCCn1c(SCc2cccc(F)c2)nc2ccccc2c1=O)NCC1CCCO1 (stereo not drawn),16µM,0,-,-,-,0
N#C/C(=C(/O)CCl)c1nnc2n1CCCCC2,?,0,-,-,-,0
COc1ccc(N2C(=O)C3C(c4ccc(C(=O)O)cc4)NC(Cc4ccccc4)(C(=O)O)C3C2=O)c([N+](=O)[O-])c1 (stereo not drawn),11µM,0,-,-,-,0
CCCC[C@@H]1CCCO[C@@](C(=O)NCc2ccccn2)(C(F)(F)F)C1,-,-,-,-,-,0
O=C(c1ccco1)N1CCC2(CC1)CCN(c1ccncc1)CC2,7.08µM,-,0,-,0,0
O=C(NCCc1ccccc1)c1nc2c(nnn2Cc2ccccc2Cl)c(=O)[nH]1,0,0,7.9µM,0,0,0
Cc1cc(NC(=O)CC23CC4CC(C2)CC(CC(=O)Nc2cc(C)on2)(C4)C3)no1,?,0,0,-92,0,0
O=C1CSc2ccccc2N1Cc1ccccc1F,22µM,0,0,?,0,0
CC(C)c1ccc(/C=N/NC(=O)C(=O)NCCCN2CCOCC2)cc1,14.1µM,0,0,0,0,0
O=C(CSc1nc2cc(S(=O)(=O)N3CCOCC3)ccc2o1)Nc1c(F)cccc1F,3.98µM,0,-,-,-,0
COCCNC(=S)c1ccc(Br)cc1,8.9µM,0,-,-,-,0
SMILES,ALDH1A1 block,GLA inh pH 4.5,HPGD block,PNC assembly inh,12-hLO inh,GLA spleen mod
CC(C)c1nnc(SCC(=O)NCc2ccc3c(c2)OCO3)n1C,0,0,0,-100,0,0
CC1(C)CC(=O)C(N=Nc2cccc(F)c2C#N)=C(O)C1,-,0,-,-,-,0
O=C(O)[C@@H]1[C@@H](C(=O)NCc2ccccn2)[C@@H]2C=C[C@@H]1O2,0[13.5 µM],-,0,-,0[11.4 µM],-
CC(C)C[C@@H](CC(=O)N[C@@H](CCCN)CC(=O)N[C@@H]1CCCC[C@H]1C(=O)N[C@H](CC(=O)N[C@@H](CCC(=O)O)CC(=O)O)Cc1c[nH]c2ccccc12)NC(=O)[C@@H]1CNCC[C@H]1N,0,0,0,-,0,0
COc1ccc(NC(=O)CSc2nc3[nH]ncc3c(=O)n2-c2ccccc2C)cc1OC,28.2µM,0,0,?,0,0
O=c1c(C(c2ccc(O)cc2)c2c(O)nc3n(c2=O)CCCS3)c(O)nc2n1CCCS2,?,0,?,0,0,0
O=C(O)CC(C(=O)O)N1C(=O)/C(=C/C=C/c2ccco2)SC1=S (stereo not drawn),-,0,-,-,-,0
